# The campaign covered roughly 48,000 compounds. About 13,000 (27%) showed an effect of 50% or more. The list shows a part of the results.
# Test system: Wolbachia pipientis
# Test: Anti-Wolbachia Cell-Based Screen
# Format: functional
# Design: scale not given: in the data most compounds retested in dose-response had high values
# Conditions: 5 µM
row,SMILES,Percent Effect
1,OCCN1CCC(F)(F)C2(CCN(c3cccnc3)C2)C1 (stereo not drawn),103.9%
2,COCCNC(=O)[C@H]1CN2CCC1C[C@@H]2Cn1cc(C(C)(C)C)nn1 (stereo partly drawn),-20.26%
3,CCOCCN1C[C@@H]2CCCO[C@@H]2[C@H](NC(=O)c2cnoc2C)C1.O=C(O)C(F)(F)F,102.3%
4,CN1CCC2(CCN(C(=O)c3cccnc3)C2)C1 (stereo not drawn),103.3%
5,Cc1cc(CN2C[C@@H]3CCCO[C@@H]3[C@H](NS(C)(=O)=O)C2)no1.O=C(O)C(F)(F)F,-7.292%
6,CN1C[C@@H]2COC[C@]2(C(=O)NCc2cccs2)C1,-12.7%
7,O=C(O)C(F)(F)F.O=C(O)C(F)(F)F.O=C(O)C(F)(F)F.c1ccc(CO[C@@H]2CO[C@@]3(CCN(Cc4ccccn4)C3)C2)nc1,19.79%
8,O=C(Cc1ccc(O)c(Cl)c1)N1CCN(CC2CC2)[C@@H]2CS(=O)(=O)C[C@@H]21,2.879%
9,O=C(O)C(F)(F)F.O=C(O)C(F)(F)F.O=C(O)CN1CCC(F)(F)C2(CCN(c3ccccn3)C2)C1 (stereo not drawn),-9.228%
10,CC(C)NC(=O)[C@H]1C[C@@H]2[C@@H](C1)OCCN2Cc1ccncc1,-4.174%
11,CNC(=O)c1cn(C(C)(C)C)c2ncccc12,127%
12,CNC(=O)[C@@H]1C[C@H]2CN(C(=O)c3ccccn3)C[C@H]2N1C(C)C,-10.28%
13,CNC(=O)[C@@H]1C[C@H]2CN(c3ncccn3)C[C@H]2N1C(C)C.O=C(O)C(F)(F)F.O=C(O)C(F)(F)F,-5.727%
14,Cc1noc([C@@H]2C[C@H]3CN(Cc4cc(C)on4)C[C@H]3O2)n1.O=C(O)C(F)(F)F,5.383%
15,COCCN1CCN(S(=O)(=O)C2CC2)Cc2ccc(C)nc21.O=C(O)C(F)(F)F,0.9634%
16,COc1c(CNCCc2c[nH]c3cc(F)ccc23)c(C(C)C)nn1C,79.98%
17,COc1cccc(C2SCC(=O)Nc3ccsc32)c1 (stereo not drawn),-17.04%
18,Clc1cc(N2CCN3CCCCC3C2)nc2[nH]ccc12 (stereo not drawn),91.81%
19,Cc1ncc2c(n1)CCCC2NC(=O)c1cnn(Cc2ccccc2)c1 (stereo not drawn),108%
20,Cc1cccnc1CC(C)N(C)Cc1cccs1 (stereo not drawn),-8.458%

row,SMILES,Percent Effect
1,CC(C)=CCN1CCN(C(=O)COc2ccccc2)[C@H]2CS(=O)(=O)C[C@H]21,-38.59%
2,Cc1nc(CN2CCOCC3(CCN(c4ncccn4)C3)C2)cs1.O=C(O)C(F)(F)F.O=C(O)C(F)(F)F (stereo not drawn),-16.84%
3,COc1ncc(CN2CCC3(CCCN(CC4CCC4)C3)C2)cn1 (stereo not drawn),83.26%
4,CN(C)C(=O)CN1CC[C@H]2[C@H]1CCN2c1ncccn1.O=C(O)C(F)(F)F.O=C(O)C(F)(F)F,-4.997%
5,Fc1cnc(N2CCC3(CC2)CN(Cc2cccs2)CCO3)nc1.O=C(O)C(F)(F)F.O=C(O)C(F)(F)F,98.63%
6,Cc1ccccc1CC(=O)N1C[C@@H](O)[C@H](N2CCOCC2)C1,153.4%
7,CN(C)C(=O)[C@H]1C[C@H]2OCC[C@H]2N(Cc2ccccn2)C1,-23.53%
8,COCC1CC2(CCN(CC3CC3)CC2)CN1Cc1ccccn1.O=C(O)C(F)(F)F.O=C(O)C(F)(F)F (stereo not drawn),83.44%
9,Cc1cccc(CN2CC3C[C@]3(NC(=O)c3cccc(F)c3)C2)n1.O=C(O)C(F)(F)F (stereo partly drawn),-4.676%
10,Cc1cccc(Nc2ccc(C3CCCCN3)cn2)n1 (stereo not drawn),86.37%
11,O=C(Nc1cccnc1)[C@H]1CO[C@H]2CCNC[C@H]2C1.O=C(O)C(F)(F)F.O=C(O)C(F)(F)F,99.23%
12,O=C(Cc1csc(-c2ncccn2)n1)N1CCN2CCCCC2C1 (stereo not drawn),6.768%
13,Cn1cc(CN2C[C@H]3CCC[C@@]3(COc3cccnc3)C2)cn1,95.98%
14,CC(C)CN1C(=O)CO[C@@H]2CNC[C@H]21,-9.19%
15,CN(Cc1cncnc1)[C@H]1CN(CC2CC2)[C@@H]2CCCO[C@@H]21.O=C(O)C(F)(F)F.O=C(O)C(F)(F)F,-10.71%
16,O=C(C1CCCO1)N1CCC2(CC1)CNCCO2 (stereo not drawn),-5.383%
17,CC(=O)N1CCC2(CN(CC3CCCC3)C2)C1.O=C(O)C(F)(F)F,-16.93%
18,CC(C)Oc1ccc(C(O)CNCc2ccccc2C(F)(F)F)cc1 (stereo not drawn),-32.82%
19,Cl.O=C(N[C@H]1CN[C@H]2CCCO[C@H]21)c1ccno1,-7.03%
20,Cc1cnc(N2CCCC3(CCCN3CC(=O)N(C)C)C2)nc1.O=C(O)C(F)(F)F (stereo not drawn),-1.71%

row,SMILES,Percent Effect
1,O=C(O)C(F)(F)F.O=C(O)C(F)(F)F.c1ccc(N2CC[C@@H]3CN(Cc4ccncc4)CCO[C@@H]3C2)cc1,-7.726%
2,O=C(O)C(F)(F)F.O=C1[C@H]2CN(Cc3cccs3)C[C@H]2CN1c1cncnc1,0.1136%
3,C[C@@H]1C[C@@H]2CCN(Cc3nccs3)C[C@H]2O1,-21.98%
4,O=C(O)C(F)(F)F.O=C(O)C(F)(F)F.c1cnc(N2CC[C@@H]3CN(Cc4ccncc4)CCO[C@@H]3C2)nc1,-13.84%
5,O=C(O)C(F)(F)F.O=C(O)C(F)(F)F.c1ccc(CO[C@H]2CO[C@@]3(CCN(Cc4ccoc4)C3)C2)nc1,-0.8411%
6,CC(C)CNC(=O)N1C[C@H]2CCN[C@H]2C1,-21.84%
7,O=C(CCc1nccs1)N1CCC(C(=O)O)(c2ccccc2)CC1,4.146%
8,O=C1[C@@H]2CCN(Cc3ccoc3)C[C@@H]2OCCN1c1cccnc1,8.449%
9,O=C(O)C(F)(F)F.O=C(O)C(F)(F)F.O=C(O)C(F)(F)F.c1cnc(NC[C@H]2OC[C@@H]3CCN(Cc4cccnc4)C[C@@H]32)nc1,106.3%
10,COc1ncccc1CN1C[C@@H]2CN(c3ncccn3)C[C@@H]2C1,110.4%
11,O=C(O)C(F)(F)F.O=C1[C@H]2CN(Cc3ccccc3)C[C@H]2CN1c1cncnc1,5.118%
12,CN1CCN(c2ccc(F)cc2C(N)=O)CC1,129.8%
13,Cc1noc(C)c1CN1CCCC2(C1)CN(c1nccs1)CCO2.O=C(O)C(F)(F)F (stereo not drawn),-6.248%
14,C[C@H]1CN2C[C@H](O)CC2CN1Cc1ccncc1 (stereo partly drawn),120.2%
15,Cc1ncsc1CN1C[C@@H](OCc2ccccn2)[C@H]2OCCC[C@H]21.O=C(O)C(F)(F)F.O=C(O)C(F)(F)F.O=C(O)C(F)(F)F,-3.232%
16,COCC(=O)NC[C@H]1C[C@@H]2CCN1C[C@@H]2c1cc(-c2cccs2)nn1C,-7.322%
17,CC(C)N(C)Cc1cncc2c1CCN(Cc1cccs1)C2.Cl.Cl.Cl,94.28%
18,Cn1ccnc1CN1CC2(CCN(Cc3ccncc3)C2)C1,-5.589%
